Laboratory results: the supplement of paper PMC5919970
Structures can show the parent of a compound that is named as a salt. Over roughly 2,000 compounds, “fractional viability relative to vehicle” has its median near 0.92; the lowest 2% begin near 0.11. The list comes from a sample in which the lowest values are over-represented; it also holds similar structures and randomly drawn compounds.

Tested on: TYKNU
Assay: fractional viability relative to vehicle; TYKNU is a high-grade serous ovarian cancer line; higher = less growth inhibition
Details: 72 h, genotype: OPA1 knockout (sgOPA1 #2)
Summary of the method: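 TYKNU control cells or lentiCRISPRv2 knockout derivatives were seeded at 500 cells per well into drug-stamped 384-well plates holding a ~2100-compound library at 2 or 10 μM, in duplicate. Cells were grown at 37 °C in 5% CO2 in RPMI 1640 with 10% FBS, and drug treatment lasted 72 h. Viability was read by Cell Titer Glo luminescence. Duplicate treatment wells were averaged and normalised to duplicate control wells from the same plate position.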

| SMILES | fractional viability (2uM) | fractional viability (10uM) |
| --- | --- | --- |
| O=C(Nc1cccc(Cl)c1)c1ccccn1 | 1.19 | 1.02 |
| C=CCNC1=C2C[C@@H](C)C[C@H](OC)[C@H](O)[C@@H](C)/C=C(\C)[C@H](OC(N)=O)[C@@H](OC)/C=C\C=C(/C)C(=O)NC(=CC1=O)C2=O [17-AAG (Tanespimycin)] | 0.652 | 0.468 |
| COc1ccc(C2=N[C@@H](c3ccc(Cl)cc3)[C@@H](c3ccc(Cl)cc3)N2C(=O)N2CCNC(=O)C2)c(OC(C)C)c1 [Nutlin-3a] | 0.481 | 0.367 |
| CC[C@@H]([C@H](C)O)n1ncn(-c2ccc(N3CCN(c4ccc(OC[C@@H]5CO[C@@](Cn6cncn6)(c6ccc(F)cc6F)C5)cc4)CC3)cc2)c1=O [Posaconazole] | 1.18 | 0.872 |
| CN1CCC(CNc2ccc3ncc(-c4cccc(OC(F)(F)F)c4)n3n2)CC1 [SGI-1776 free base] | 0.888 | 0.107 |
| c1nc2c(NC3CCCCC3)nc(Nc3ccc(N4CCOCC4)cc3)nc2[nH]1 [Reversine] | 0.571 | 0.342 |
| O=C(O)CCC(=O)Nc1ccc(Br)cn1 [Bikinin] | 0.818 | 0.759 |
| Nc1cccc(S(=O)(=O)N2CCCN(S(=O)(=O)c3ccc4c(c3)OCCO4)CC2)c1 | 0.783 | 0.849 |
| c1ccc2c(CCNc3ccc(Nc4ccncc4)cc3)c[nH]c2c1 | 0.485 | 0.15 |
| Cc1cc(CS(=O)(=O)c2ccccc2)cc(OCc2ccc(CN3CCC[C@@H]3CO)cc2)c1 | 0.843 | 0.875 |
| Cc1[nH]c(/C=C2\C(=O)Nc3ccc(S(=O)(=O)N(C)c4cccc(Cl)c4)cc32)c(C)c1C(=O)N1CCN(C)CC1 | 1.37 | 0.133 |
| CN(C)Cc1cccc(N/C(=C2\C(=O)Nc3cc(C(N)=O)ccc32)c2ccccc2)c1 | 0.93 | 0.993 |
| CCO[C@@H]1OC(=O)C[C@@H]1NC(=O)[C@@H]1CCCN1C(=O)[C@@H](NC(=O)c1ccc(N)c(Cl)c1)C(C)(C)C | 0.969 | 0.919 |
| C/C=C1\NC(=O)[C@H]2CSSCC/C=C/[C@H](CC(=O)N[C@H](C(C)C)C(=O)N2)OC(=O)[C@H](C(C)C)NC1=O [Romidepsin (FK228, Depsipeptide)] | 0.0685 | 0.0492 |
| COc1cc(-c2ncn(/C=C\C(=O)OC(C)C)n2)cc(C(F)(F)F)c1 | 0.22 | 0.259 |
| CCCCCCCCCCCCCCCCn1cc[n+](Cc2ccccc2)c1C | 0.363 | 0.0434 |
| COc1ccc(-n2c(SCCCN3C(=O)c4cccc5cccc(c45)C3=O)nnc2-c2ccncc2)cc1 | 0.913 | 0.874 |
| Cc1cc([N+](=O)[O-])ccc1NS(=O)(=O)c1cc(Cl)ccc1Cl | 0.656 | 0.476 |
| CNC(=O)c1cc(Oc2ccc3nc(N[C@@H]4CCCC[C@H]4O)sc3c2)ccn1 | 0.831 | 0.74 |
| Cc1c(C(=O)NN2CCCCC2)nn(-c2ccc(Cl)cc2Cl)c1-c1ccc(I)cc1 | 0.982 | 0.754 |
| CC1(C)S[C@@H]2[C@H](NC(=O)[C@H](NC(=O)N3CCN(S(C)(=O)=O)C3=O)c3ccccc3)C(=O)N2[C@H]1C(=O)O [Mezlocillin Sodium] | 0.892 | 0.979 |
| O=C1c2ccccc2C(=O)c2c1ccc(O)c2O [Alizarin] | 1.19 | 0.838 |
| N#CC(=C(/N)Sc1ccccc1N)/C(C#N)=C(\N)Sc1ccccc1N | 1.36 | 1.25 |
| COc1cc2c(NC3CCN(CC4CCCCC4)CC3)nc(N3CCCN(C(C)C)CC3)nc2cc1OCCCN1CCCCC1 | 0.786 | 0.0322 |
| CCC[C@H](NC(=O)/C(C#N)=C/c1cccc(Br)n1)c1ccccc1 [Degrasyn (WP1130)] | 0.343 | 0.0765 |
| Clc1ccc(C2(c3ccc(-c4cn[nH]c4)cc3)CCNCC2)cc1 | 1.03 | 0.554 |

| SMILES | fractional viability (2uM) | fractional viability (10uM) |
| --- | --- | --- |
| Cc1ccc(CNc2ncnc3ccc(-c4ccc(CO)o4)cc23)o1 | 0.989 | 1.02 |
| COc1ccc(C2=N[C@@H](c3ccc(Cl)cc3)[C@@H](c3ccc(Cl)cc3)N2C(=O)N2CCNC(=O)C2)c(OC(C)C)c1 [Nutlin-3] | 0.858 | 0.623 |
| Nc1cccc2c1CN(C1CCC(=O)NC1=O)C2=O (centres undefined) [Lenalidomide (CC-5013)] | 1.14 | 1.02 |
| CC(=O)Nc1cccc2c1c(Sc1ccc(Cl)cc1)c(C)n2CC(=O)O | 0.976 | 0.913 |
| CC(C)C[C@H](NC(=O)[C@H](CCc1ccccc1)NC(=O)CN1CCOCC1)C(=O)N[C@@H](Cc1ccccc1)C(=O)N[C@@H](CC(C)C)C(=O)[C@@]1(C)CO1 [Carfilzomib (PR-171)] | 0.0962 | 0.146 |
| CN1CCN(C2CCN(C(=O)Nc3cc(Oc4ccc(NC(=O)C5(C(=O)Nc6ccc(F)cc6)CC5)c(F)c4)ccn3)CC2)CC1 [Golvatinib (E7050)] | 0.92 | 0.485 |
| CC(C)(C)c1ccc(S(=O)(=O)NCc2ccc(C(=O)Nc3cccnc3)cc2)cc1 | 0.306 | 0.165 |
| COc1cc(O)c(CC=C(C)C)c(O)c1C(=O)/C=C/c1ccc(O)cc1 [Xanthohumol] | 0.841 | 0.772 |
| Cc1cc(Cn2cnc3c2CC(C(=O)O)N(C(=O)C(c2ccccc2)c2ccccc2)C3)ccc1N(C)C (centres undefined) | 0.986 | 0.95 |
| COc1cc2ncnc(Oc3ccc(CC(=O)Nc4cnn(C(C)C)c4)cc3)c2cc1OC | 0.949 | 0.942 |
| CN[C@@H](C)C(=O)N[C@H](C(=O)N1CCC[C@H]1c1nc(C(=O)c2ccc(F)cc2)cs1)C1CCCCC1 | 0.719 | 0.643 |
| CNC1CCC(N(Cc2cccc(-c3ccncc3)c2)C(=O)c2sc3ccccc3c2Cl)CC1 (centres undefined) [Smoothened Agonist (SAG) HCl] | 0.918 | 0.259 |
| C=C1[C@H](CO)[C@@H](O)C[C@@H]1n1cnc2c(=O)[nH]c(N)nc21 [Entecavir Hydrate] | 1.01 | 0.935 |
| CCOC(=O)c1ccc(NC2CCCCC2)c(N)c1 [Ferrostatin-1 (Fer-1)] | 1.03 | 0.934 |
| COc1cc(/C=C/C(=O)N2CCN(CC(=O)N3CCCC3)CC2)cc(OC)c1OC [Cinepazide maleate] | 0.929 | 0.991 |
| O=C(c1ccc(Nc2nccc(-c3cc4ccccc4s3)n2)cc1)N1CCC(N2CCCC2)CC1 [IKK-16 (IKK Inhibitor VII)] | 0.74 | 0.0971 |
| O=C(N/N=C/c1cc(O)c(O)cc1O)c1cc2ccccc2cc1O [Dyngo-4a] | 1.04 | 1.16 |
| COCC[n+]1c2c(n(Cc3cnccn3)c1C)C(=O)c1ccccc1C2=O [YM155 (Sepantronium Bromide)] | 0.06 | 0.0555 |
| O=C1NC(=O)/C(=C/c2ccc(-c3ccc(F)cc3O)o2)S1 | 0.814 | 0.742 |
| O=C(NO)c1cccc(C(=O)NCCc2ccccc2)c1 | 0.926 | 0.933 |
| OCCn1cc(-c2ccc3c(c2)CC/C3=N\O)c(-c2ccncc2)n1 | 1.14 | 0.942 |
| O=C(Nc1ccccc1-c1cn2c(CN3CCNCC3)csc2n1)c1cnc2ccccc2n1 | 1.19 | 0.0331 |
| CCC1C/C(=C\c2cccnc2)C(=O)/C(=C/c2cccnc2)C1 (centres undefined) | 0.442 | 0.189 |
| [I-].[K+] [Potassium Iodide] | 1.07 | 0.971 |
| N#Cc1ccc(-c2c(-c3ncn[nH]3)sc(N3CCOCC3)c2C#N)c(F)c1 | 0.737 | 0.572 |
| COC(=O)c1ccc2c(c1)[nH]c1ncnc(NCCCN3CCCCC3)c12 | 0.785 | 0.985 |
